# Results published in PubChem BioAssay (NCATS).
# Inconclusive results are not listed. Where a call stands in place of a potency, no number is given. Calls of active or inactive are those of the source. Unless noted, the call rests on the fitted dose curve; in most records, active means well fitted curve in the direction sought with a large enough effect; inconclusive means small, poorly fitted or top-dose-only effect, or another doubt; inactive means no such curve, though single readings can be large; an effect the other way counts as inactive or inconclusive.
# Molecular target: Glucagon-like peptide 1 receptor (Homo sapiens) (UniProt P43220)
# Assay: qHTS of GLP-1 Receptor Agonists: LOPAC Validation (AID 624148);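 further: higher luminescence signal means agonism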
# Conditions: GLP-1R agonist cell assay; series mostly up to 46.1 µM
# Summary of the method: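 HEK293 cells stably co-expressing GLP-1R and a cAMP-responsive luciferase reporter, plated 12 hours before compound, then incubated 4-6 hr at 37 deg C. Luminescence read 12 min after detection reagent.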
# Sequence of Glucagon-like peptide 1 receptor (Homo sapiens) (P43220 whole entry, looked up): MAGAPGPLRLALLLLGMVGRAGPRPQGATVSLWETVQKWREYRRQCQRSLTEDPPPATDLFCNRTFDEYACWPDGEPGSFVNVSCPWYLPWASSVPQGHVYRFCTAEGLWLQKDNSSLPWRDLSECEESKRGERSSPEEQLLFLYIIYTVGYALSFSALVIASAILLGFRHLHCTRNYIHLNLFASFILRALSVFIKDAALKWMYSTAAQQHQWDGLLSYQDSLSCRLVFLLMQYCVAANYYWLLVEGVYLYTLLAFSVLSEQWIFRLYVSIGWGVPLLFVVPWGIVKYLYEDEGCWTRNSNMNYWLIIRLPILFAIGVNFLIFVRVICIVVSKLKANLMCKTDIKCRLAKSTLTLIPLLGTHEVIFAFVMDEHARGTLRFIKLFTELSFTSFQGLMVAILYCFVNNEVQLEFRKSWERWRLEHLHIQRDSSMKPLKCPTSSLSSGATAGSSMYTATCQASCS
row,SMILES,outcome
1,CCC1C(=O)OCC1Cc1cncn1C (centres undefined),inactive
2,Clc1ccc(N2CCN(Cc3c[nH]c4ncccc34)CC2)cc1,inactive
3,CC(N)C(=O)OC(C)(C)Cc1ccc(Cl)cc1 (centres undefined),inactive
4,COc1ccc(/C=C/C(=O)Nc2ccccc2C(=O)O)cc1OC,inactive
5,Cc1ccccc1CNc1ncnc2c1ncn2C1OC(CO)C(O)C1O (centres undefined),inactive
6,NC[C@H]1O[C@@H](n2cnc3c(N)ncnc32)[C@H](O)[C@@H]1O,inactive
7,N=c1ccn2c(n1)O[C@H]1[C@H](O)[C@@H](CO)O[C@H]12,inactive
8,CN(C)c1ccc(/C=C2\C(=O)Nc3ccccc32)cc1,inactive
9,CC[C@@H](C)[C@H]1O[C@]2(CC[C@H]1C)C[C@@H]1C[C@@H](CC=C(C)[C@@H](O[C@H]3C[C@H](OC)[C@@H](O[C@H]4C[C@H](OC)[C@@H](O)[C@H](C)O4)[C@H](C)O3)[C@@H](C)C=CC=C3CO[C@@H]4[C@H](O)C(C)=C[C@@H](C(=O)O1)[C@]34O)O2,inactive
10,Oc1cc(O)cc(/C=C/c2ccc(O)c(O)c2)c1,inactive
11,O=C(O)/C=C/C(O)c1ccc(Cl)cc1 (centres undefined),inactive
12,C#C[C@]1(O)CC[C@H]2[C@@H]3CCC4=Cc5oncc5CC4(C)[C@H]3CCC21C (some centres undefined),inactive

# System: not listed separately
# Assay: qHTS of Nrf2 Activators: LOPAC Validation (AID 624149)
# Conditions: Nrf2/ARE reporter cell assay; series mostly up to 46.1 µM
# Summary of the method: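 Following overnight seeding in 5% FBS OPTI-MEM, AREc32_Fluc cells receive compounds for a 24 hr incubation at 37 deg C with 5% CO2. Steady-Glo is added, and after 30 min at RT luminescence is recorded.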
row,SMILES,outcome
1,CCC1C(=O)OCC1Cc1cncn1C (centres undefined),inactive
2,Clc1ccc(N2CCN(Cc3c[nH]c4ncccc34)CC2)cc1,inactive
3,CC(N)C(=O)OC(C)(C)Cc1ccc(Cl)cc1 (centres undefined),inactive
4,Cc1ccccc1CNc1ncnc2c1ncn2C1OC(CO)C(O)C1O (centres undefined),inactive
5,NC[C@H]1O[C@@H](n2cnc3c(N)ncnc32)[C@H](O)[C@@H]1O,inactive
6,N=c1ccn2c(n1)O[C@H]1[C@H](O)[C@@H](CO)O[C@H]12,inactive
7,C#C[C@]1(O)CC[C@H]2[C@@H]3CCC4=Cc5oncc5CC4(C)[C@H]3CCC21C (some centres undefined),inactive

# System: not listed separately
# Assay: HTS Assay for Allosteric Antagonists of the Human D2 Dopamine Receptor: Hit Validation in HTRF (AID 624455);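 further: stable D1 dopamine receptor cell line scored for blocking the D1 response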
# Conditions: Cells stably expressing D1 dopamine receptor, inhibition mode; series mostly up to 46.1 µM
# Summary of the method: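 Validation of hits used D1 receptor stably expressed in cells with HTRF detection of response inhibition; origin screen measured calcium flux following EC80 dopamine in a force-coupled, inducible Hek293 Trex D2 cell line.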
row,SMILES,Potency
1,CCC1C(=O)OCC1Cc1cncn1C (centres undefined),inactive
2,CC(N)C(=O)OC(C)(C)Cc1ccc(Cl)cc1 (centres undefined),inactive
3,Cc1ccccc1CNc1ncnc2c1ncn2C1OC(CO)C(O)C1O (centres undefined),inactive
4,N=c1ccn2c(n1)O[C@H]1[C@H](O)[C@@H](CO)O[C@H]12,inactive

# System: not listed separately
# Assay: qHTS assay for small molecule agonists of the antioxidant response element (ARE) signaling pathway (AID 651741; active means well fitted activation curve with a large enough effect in the signal ratio; the % refers to the signal ratio; further: potency means the concentration at half of the fitted maximal effect)
# Conditions: HepG2 ARE-bla reporter, beta-lactamase FRET ratio, 16 h; series mostly up to 96 µM
# Summary of the method: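 HepG2 ARE-bla reporter cells, 2,000/well; 5 h settle at 37 C/5% CO2; compound pin transfer (23 nL, DMSO); 16 h at 37 C; LiveBLAzer B/G FRET substrate, 2 h RT; fluorescence intensity read.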
row,SMILES,Potency
1,c1ccc2sc(SSc3nc4ccccc4s3)nc2c1,26.6 µM (active)
2,COc1cc(/C=C/C(=O)CC(=O)/C=C/c2ccc(O)c(OC)c2)ccc1O,25.9 µM (active)
3,Nc1ccc(O)c(C(=O)O)c1,inactive
4,CN1[C@@H]2CC[C@H]1CC(OC(=O)C(CO)c1ccccc1)C2 (some centres undefined),inactive
5,CCCCCCCCCCCCCCCCCC(=O)O,inactive
6,Nc1cc(-c2ccncc2)c[nH]c1=O,inactive
